Results taken from PubChem BioAssay (NCI).
Compounds without any hit were thinned out: in the full panel of roughly 79,000, 15% have a hit. Calls of active or inactive are those of the source. No stated cut-off is given here; in the data, active means growth inhibition above about 70%; inactive means the rest.

What was measured:
[1] = NCI Yeast Anticancer Drug Screen. Data for the rad52 strain (AID 147);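 further: 0% = growth of vehicle-treated control cultures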; settings: S. cerevisiae rad52 mutant growth inhibition, hits give high values
How it was run: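 Screen used a yeast mutant impaired in DNA repair. After compound exposure, growth was measured. Values reflect inhibition compared with vehicle-treated cells.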

[2] = NCI Yeast Anticancer Drug Screen. Data for the wt1 strain (AID 149);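 further: 0% = growth of vehicle-treated wt1 cultures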; settings: S. cerevisiae wt1 strain (SPY 50644) growth inhibition, hits give high values
How it was run: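 Compounds are added to wt1 yeast cultures. Growth is then measured. Inhibition is expressed relative to vehicle-treated controls.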

[3] = NCI Yeast Anticancer Drug Screen. Data for the rad50EPP+ strain (AID 151);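 further: 0% = growth of vehicle-treated control cultures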; settings: S. cerevisiae rad50 mutant strain, hits give high values
How it was run: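 Exposing the rad50EPP+ strain to each compound, growth was compared with vehicle-only cultures to give inhibition.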

[4] = NCI Yeast Anticancer Drug Screen. Data for the mec2-1 strain (AID 157); settings: S. cerevisiae mec2-1 strain, hits give high values
How it was run: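 Readout is yeast growth inhibition, normalised to vehicle-treated controls, in the mec2-1 strain exposed to compound.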

[5] = NCI Yeast Anticancer Drug Screen. Data for the rad14 strain (AID 159);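 further: 0% = growth of vehicle-treated control cultures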; settings: S. cerevisiae rad14 strain growth inhibition, hits give high values
How it was run: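 A mutant yeast strain defective in DNA damage repair is treated with compound; inhibition of its growth is scored against untreated, vehicle-exposed cultures.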

[6] = NCI Yeast Anticancer Drug Screen. Data for the sgs1 mgt1 strain (AID 161);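 further: 0% = growth of cultures given vehicle only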; settings: S. cerevisiae sgs1 mgt1 strain, hits give high values
How it was run: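 Compounds are added to genetically altered yeast, and growth is compared with cultures given vehicle alone to give percent inhibition.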

[7] = NCI Yeast Anticancer Drug Screen. Data for the CLN2oe strain (AID 163);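 further: 0% = growth of vehicle-only control cultures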; settings: S. cerevisiae CLN2oe strain, hits give high values
How it was run: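 Values reflect how much compound exposure reduced yeast growth, referenced to vehicle-exposed cells. Assay organism is a strain with a defined genetic change affecting cell-cycle control.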

[8] = NCI Yeast Anticancer Drug Screen. Data for the cln2 rad14 strain (AID 165);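 further: 0% = growth equal to vehicle treated cultures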; settings: S. cerevisiae cln2 rad14 strain, hits give high values
How it was run: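 Relative to vehicle controls, growth inhibition of compound-treated cln2 rad14 yeast was recorded.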

[9] = NCI Yeast Anticancer Drug Screen. Data for the bub3 strain (AID 167); settings: S. cerevisiae bub3 mutant strain, hits give high values
How it was run: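 Steps: expose the mutant yeast strain to compound; grow alongside vehicle-treated cultures; measure growth; express inhibition against the vehicle cultures.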

[10] = NCI Yeast Anticancer Drug Screen. Data for the wt2 strain (AID 169);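 further: 0% = growth of vehicle-treated yeast cultures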; settings: S. cerevisiae wt2 strain growth inhibition, hits give high values
How it was run: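 Values express reduction in yeast growth under compound treatment, referenced to vehicle-treated cells.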

[11] = NCI Yeast Anticancer Drug Screen. Data for the mlh1 strain (AID 171);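 further: 0% = growth of vehicle-treated control cultures of the same strain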; settings: S. cerevisiae mlh1 strain growth inhibition, hits give high values
How it was run: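 Steps: expose the defined-mutant yeast strain to compound; expose a parallel culture to vehicle; measure growth; express compound effect as inhibition relative to the vehicle culture.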

[12] = NCI Yeast Anticancer Drug Screen. Data for the sgs1 strain (AID 173);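 further: 0% = growth of vehicle-only control cultures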; settings: S. cerevisiae sgs1 mutant, hits give high values
How it was run: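 Treat defined-mutant yeast with compound; measure growth; calculate inhibition relative to vehicle-treated cells.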

[13] = NCI Yeast Anticancer Drug Screen. Data for the mlh1 rad18 strain (AID 175); settings: S. cerevisiae mlh1 rad18 strain growth inhibition, hits give high values
How it was run: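 Test agents were incubated with a yeast strain of defined genotype (DNA damage repair defect). Inhibition of growth was derived by comparison with vehicle-exposed cultures.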

[14] = NCI Yeast Anticancer Drug Screen. Data for the rad18 strain (AID 177); settings: S. cerevisiae rad18 mutant growth inhibition, hits give high values
How it was run: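 A genetically defined yeast mutant impaired in DNA damage repair was treated with test compounds, then its growth was measured against cultures receiving vehicle alone.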

[15] = at 5.0 µM (retest, dose inferred, filed as 0.5)
[16] = at 50.0 µM (retest, dose inferred, filed as 5.0)

Measured: growth inhibition

COC(=O)c1n[nH]c(C)c1N=NN(C)CCC#N
active: [1]; at 3.7 µM 91% | [1]; at 11.0 µM 97% | [1]; at 33.0 µM 98% | [1]; at 100.0 µM 99% | [2]; at 11.0 µM 97% | [2]; at 33.0 µM 99% | [2]; at 100.0 µM 99% | [3]; at 3.7 µM 77% | [3]; at 11.0 µM 95% | [3]; at 33.0 µM 97% | [3]; at 100.0 µM 99% | [4]; at 11.0 µM 99% | [4]; at 33.0 µM 99% | [4]; [16] 98% | [4]; at 50.0 µM 99.2% | [4]; at 100.0 µM 99% | [5]; at 11.0 µM 72% | [5]; at 33.0 µM 99% | [5]; at 100.0 µM 99% | [6]; [16] 96% | [6]; at 50.0 µM 98.8% | [7]; at 11.0 µM 95% | [7]; at 33.0 µM 99% | [7]; at 100.0 µM 99% | [8]; [16] 98% | [8]; at 50.0 µM 97.8% | [9]; at 11.0 µM 80% | [9]; at 33.0 µM 99% | [9]; [16] 97% | [9]; at 50.0 µM 99% | [9]; at 100.0 µM 98% | [10]; at 11.0 µM 99% | [10]; at 33.0 µM 99% | [10]; at 100.0 µM 99% | [11]; at 11.0 µM 98% | [11]; at 33.0 µM 99% | [11]; at 100.0 µM 99% | [12]; at 3.7 µM 70% | [12]; at 11.0 µM 99% | [12]; at 33.0 µM 99% | [12]; at 100.0 µM 99% | [13]; [16] 97% | [13]; at 50.0 µM 98.8% | [14]; at 11.0 µM 95% | [14]; at 33.0 µM 98% | [14]; at 100.0 µM 99%
inactive: [1]; at 1.2 µM 46% | [2]; at 1.2 µM -6% | [2]; at 3.7 µM -5% | [3]; at 1.2 µM 26% | [4]; at 1.2 µM 2% | [4]; at 3.7 µM 3% | [4]; [15] -31% | [5]; at 1.2 µM 1% | [5]; at 3.7 µM 11% | [6]; [15] -11% | [7]; at 1.2 µM -2% | [7]; at 3.7 µM -3% | [8]; [15] -41% | [9]; at 1.2 µM -21% | [9]; at 3.7 µM -16% | [9]; [15] -71% | [10]; at 1.2 µM 0% | [10]; at 3.7 µM 11% | [11]; at 1.2 µM 7% | [11]; at 3.7 µM 0% | [12]; at 1.2 µM 15% | [13]; [15] -49% | [14]; at 1.2 µM 16% | [14]; at 3.7 µM 68%
